# Records with an inconclusive call do not appear. Where a call stands in place of a potency, no number is given. Values without a mark were called inactive. The source made the active and inactive calls. The call rests on the fitted dose curve; in most records, active means well fitted curve in the direction sought with a large enough effect; inconclusive means small, poorly fitted or top-dose-only effect, or another doubt; inactive means no such curve, though single readings can be large; an effect the other way counts as inactive or inconclusive.
# Experiments:
# Furin (Homo sapiens) = Furin (Homo sapiens) (UniProt P09958); assay: Furin counterscreen qHTS for Zika virus inhibitors (AID 1347149); further: nearly all actives have a fitted effect of over 70% in size; further: potency means the concentration at half of the fitted maximal effect;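 on activity change, negative = inhibition: purified recombinant full-length human furin enzyme at 5 nM; fluorescence gain from furin cutting a BOC-RVRR-AMC peptide substrate over 15 min; top concentration of the series differs between compounds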
# Outline: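 Counterscreen measures cleavage of 2 microM BOC-RVRR-AMC, below its ~15 microM Km, by 5 nM full-length human furin at pH 7.0 after a 15-min compound preincubation. Inhibition derives from the 15-min fluorescence increase at 37C.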
# [1] = test system: Zika virus NS2B-NS3 protease (linked construct); assay: Confirmatory screen NINDS AMC qHTS for Zika virus inhibitors (AID 1347152); further: nearly all actives have a fitted effect of over 70% in size; further: potency means the concentration at half of the fitted maximal effect;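 on activity change, negative = inhibition: AMC fluorescence gain from cleaved Bz-Nle-KRR-AMC substrate over 15 min; top concentration of the series differs between compounds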
# Outline: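 Linked NS2B-NS3 protease, 1 nM, in 10 mM Tris-HCl pH 8.0, 0.01% Tween 20; compounds preincubated 15 min at room temperature. Nle-KRR-AMC 10 microM (Km 18.3 µM); 15-min fluorescence change (340/450 nm) fitted to 4-parameter Hill.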
# [2] = test system: Zika virus NS2B-NS3 protease (unlinked complex); assay: Confirmatory screen GU AMC qHTS for Zika virus inhibitors (AID 1347153); further: nearly all actives have a fitted effect of over 70% in size
# Outline: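 Fluorescence change (ex 340/em 450 nm) over 15 min, ~20% substrate conversion, normalized to no-inhibitor and no-enzyme controls, then Hill-fitted. Unlinked protease at 25 nM; AMC peptide 10 µM.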
# [3] = Confirmatory screen NINDS Rhodamine qHTS for Zika virus inhibitors (AID 1347161); further: nearly all actives have a fitted effect of over 60% in size; further: potency means the concentration at half of the fitted maximal effect;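 on activity change, negative = inhibition: purified Zika NS2B-NS3 protease with linked NS2B cofactor domain and Rhodamine110 peptide substrate; series mostly up to about 110 µM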
# Outline: (§1)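 Enzyme (25 nM, linked NS2B-NS3) was preincubated 15 min with compound in 10 mM Tris-HCl pH 8.0, 0.01% Tween 20. Rhodamine110 substrate (1.5 microM) was then added and fluorescence read at start and after 15 min.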
# [4] = HepG2 cells viability qHTS for Zika virus inhibitors (AID 1347168)
# Outline: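 qHTS titration; 24-48 h compound exposure, 37 degrees C/5% CO2; DMEM, 4% FBS; CellTiter Glo ATP luminescence.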
# [5] = Tertiary RLuc qRT-PCR qHTS assay for Zika virus inhibitors (AID 1347169); further: nearly all actives have a fitted effect of over 55% in size; further: potency means the concentration at half of the fitted maximal effect; on activity change, negative = inhibition: top concentration of the series differs between compounds
# Outline: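 Vero cells (1,000/well) infected with recombinant ZIKV-RLuc (Cambodian) at MOI 1-2 after compound addition, 48-72 hrs at 37 degrees C. Live-cell Renilla luciferase substrate added; luminescence read after 1-1.5 hrs.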
# [6] = test system: Zika virus NS2B-NS3 protease; assay: Primary screen GU AMC qHTS for Zika virus inhibitors (AID 1347154); further: nearly all actives have a fitted effect of over 70% in size; further: potency means the concentration at half of the fitted maximal effect
# Outline: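 Unlinked Zika NS2B hydrophilic domain–NS3 protease complex at 25 nM in 10 mM Tris-HCl pH 8.0, 0.01% Tween 20, with an AMC peptide substrate. Fluorescence change (340/450 nm) over 15 min at room temperature, normalized to controls, fitted to 4-parameter Hill.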
# [7] = Confirmatory screen GU Rhodamine qHTS for Zika virus inhibitors qHTS (AID 1347157)
# Outline: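 Compounds, tested up to 114 microM, were incubated for 15 minutes with 25 nM unlinked NS2B-NS3 protease at pH 8.0. Cleavage of 1.5 microM Rhodamine110 substrate was then followed by fluorescence for 15 minutes.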
# [8] = test system: Zika virus NS2B-NS3 protease (unlinked complex); assay: Primary screen GU Rhodamine qHTS for Zika virus inhibitors: Unlinked NS2B-NS3 protease assay (AID 1347159); further: potency means the concentration at half of the fitted maximal effect; nearly all actives have a fitted effect of over 60% in size
# Outline: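 Enzyme 25 nM in Tris-HCl pH 8.0 + 0.01% Tween 20; compounds up to 114 microM, 15 min RT dark; + Rhod110 substrate 1.5 microM; read t0 and 15 min; delta fluorescence → % inhibition → 4-parameter Hill fit.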
# [9] = test system: Zika virus NS2B-NS3 protease (linked construct); assay: Primary screen NINDS Rhodamine qHTS for Zika virus inhibitors (AID 1347160); further: nearly all actives have a fitted effect of over 55% in size; further: potency means the concentration at half of the fitted maximal effect
# Outline: as §1
# [10] = test system: Zika virus NS2B-NS3 protease (linked); assay: 384 well plate NINDS AMC confirmatory qHTS for Zika virus inhibitors (AID 1347163); further: potency means the concentration at half of the fitted maximal effect; nearly all actives have a fitted effect of over 50% in size
# Outline: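 Enzyme (5, 30 or 60 nM final) first met test compounds for ~15 min. The AMC-tagged peptide Ac-VKTGKR-AMC followed at 30 microM. Fluorescence was then recorded at 25 min and scaled against no-enzyme and no-inhibitor wells.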
# [11] = test system: Zika virus NS2B-NS3 protease (linked construct); assay: 384 well plate NINDS Rhodamine confirmatory qHTS for Zika virus inhibitors (AID 1347164);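 further: fluorescence from protease cleavage of Ac-LKRR-rhodamine 110 substrate; nearly all actives have a fitted effect of over 65% in size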; further: potency means the concentration at half of the fitted maximal effect; on activity change, negative = inhibition: top concentration of the series differs between compounds
# Outline: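 Linked NS2B-NS3 protease (final 5, 30 or 60 nM) preincubated ~15 minutes with compounds, then 10 microM Ac-LKRR-Rhodamine 110 added. Fluorescence (485/538 nm) read after 25 minutes at room temperature, normalized to no-enzyme and no-inhibitor controls.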
# [12] = qHTS to identify inhibitors of the type 1 interferon - major histocompatibility complex class I in skeletal muscle: primary screen against the NCATS Mechanism Interrogation Plate v5.0 (MIPE) Libary (AID 1347411); further: nearly all actives have a fitted effect of over 65% in size; further: potency means the concentration at half of the fitted maximal effect
# Outline: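 HLA-B HiBit myoblasts, dexamethasone-free medium + 4 ng/ml IFN-b, 24 h compound, 11-pt 1:3 from 46 uM final. Readout: Nano-Glo HiBiT lytic luminescence after 10 min lysis, RT.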
# [13] = ZIKV-mCherry secondary qHTS for Zika virus inhibitors (AID 1347158); further: top concentration of the series differs between compounds
# Outline: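 Read-out is percent infection: mCherry-positive Vero cells (nuclear-proximal intensity >450 RFU, 3 SD above negative controls) counted by high-content imaging of Hoechst-stained, PFA-fixed wells after 48-72 h with ZIKV-mCherry at MOI 1 and compound.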
# [14] = target: Protein phosphatase 1D (Homo sapiens) (UniProt O15297); assay: RapidFire Mass Spectrometry qHTS Assay for Modulators of WT P53-Induced Phosphatase 1 (WIP1) (AID 1347424); further: series mostly up to about 63 µM
# Outline: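 RapidFire MS readout of dephosphorylated VEPPL-S-QETFS product, with 1 uM isotope-labelled peptide standard. Reaction: 10 nM WIP1, 2 uM phosphopeptide substrate, 5 min, room temperature, after 1 h compound preincubation; stopped with 0.5% formic acid.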
# [15] = target: Protein phosphatase 1D (Homo sapiens) (UniProt O15297); assay: Rhodamine-PBP qHTS Assay for Modulators of WT P53-Induced Phosphatase 1 (WIP1) (AID 1347425)
# Outline: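 5 nM WIP1 + 10 uM Rh-PBP, 50 mM Tris pH 7.5, 30 mM MgCl2, 1 mM TCEP, 0.1 mM EGTA, BSA; cpds pinned, 1 hr RT; + 10 uM phosphopeptide; fluorescence 1-min reads x 11 min; delta = f1 - f0.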
# [16] = qHTS to identify inhibitors of the type 1 interferon - major histocompatibility complex class I in skeletal muscle: primary screen against the NCATS Pharmaceutical Collection (AID 1347407);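 further: luminescence of HiBiT knocked into endogenous HLA-B as interferon-induced MHC class I level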
# Outline: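 Immortalized human myoblasts (C25cl48) with HiBiT knocked into endogenous HLA-B*08:01 were stimulated with 4.0 ng/ml IFN-beta and treated with compounds ([…] top 46 uM) for 24 hrs at 37 C. HiBiT lytic luminescence read.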
# Protein phosphatase 1D (Homo sapiens), sequence (O15297 whole entry, looked up): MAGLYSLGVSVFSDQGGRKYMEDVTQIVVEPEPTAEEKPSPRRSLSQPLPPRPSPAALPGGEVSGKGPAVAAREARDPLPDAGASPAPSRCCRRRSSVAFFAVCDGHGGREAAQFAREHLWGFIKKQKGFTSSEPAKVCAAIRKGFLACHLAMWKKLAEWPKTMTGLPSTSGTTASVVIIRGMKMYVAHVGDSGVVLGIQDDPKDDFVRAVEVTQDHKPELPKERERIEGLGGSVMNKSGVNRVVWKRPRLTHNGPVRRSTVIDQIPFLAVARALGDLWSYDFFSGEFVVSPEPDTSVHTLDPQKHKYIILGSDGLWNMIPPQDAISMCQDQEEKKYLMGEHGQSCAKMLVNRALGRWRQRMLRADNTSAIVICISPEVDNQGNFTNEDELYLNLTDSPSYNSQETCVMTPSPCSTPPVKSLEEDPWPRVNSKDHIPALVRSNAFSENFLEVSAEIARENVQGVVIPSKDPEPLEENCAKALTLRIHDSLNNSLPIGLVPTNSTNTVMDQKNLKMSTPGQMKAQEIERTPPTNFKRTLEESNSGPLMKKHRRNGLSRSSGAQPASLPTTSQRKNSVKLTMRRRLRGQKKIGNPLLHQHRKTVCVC
# Furin (Homo sapiens), sequence (P09958 whole entry, looked up): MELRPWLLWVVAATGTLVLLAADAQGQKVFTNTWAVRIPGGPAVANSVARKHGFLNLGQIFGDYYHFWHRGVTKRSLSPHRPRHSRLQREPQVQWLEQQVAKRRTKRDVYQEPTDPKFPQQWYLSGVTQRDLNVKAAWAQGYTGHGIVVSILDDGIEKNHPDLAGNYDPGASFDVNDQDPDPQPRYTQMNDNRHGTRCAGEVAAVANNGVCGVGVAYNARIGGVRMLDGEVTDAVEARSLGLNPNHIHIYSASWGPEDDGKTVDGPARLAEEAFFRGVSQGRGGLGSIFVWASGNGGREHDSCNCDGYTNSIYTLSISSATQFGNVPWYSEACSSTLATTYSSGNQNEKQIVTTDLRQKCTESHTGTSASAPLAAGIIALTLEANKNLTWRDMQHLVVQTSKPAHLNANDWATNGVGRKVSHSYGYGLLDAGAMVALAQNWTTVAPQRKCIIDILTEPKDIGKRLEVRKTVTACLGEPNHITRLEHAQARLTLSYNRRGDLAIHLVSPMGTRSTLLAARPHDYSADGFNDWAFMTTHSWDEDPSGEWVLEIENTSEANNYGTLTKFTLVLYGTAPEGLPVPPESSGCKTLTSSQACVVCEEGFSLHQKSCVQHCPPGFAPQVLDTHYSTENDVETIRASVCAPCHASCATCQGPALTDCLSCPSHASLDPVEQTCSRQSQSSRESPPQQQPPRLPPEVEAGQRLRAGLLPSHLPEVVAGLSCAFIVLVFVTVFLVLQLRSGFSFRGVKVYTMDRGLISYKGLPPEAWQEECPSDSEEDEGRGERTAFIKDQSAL
structure (smiles),measurement,setting,value
CCCCC[C@H](O)C=C[C@H]1[C@H](O)CC(=O)[C@H]1CCCCCCC(=O)O,Potency,Furin (Homo sapiens),inactive
same,Potency,[1],inactive
same,Potency,[2],inactive
same,Potency,[3],inactive
same,outcome,[4],inactive
same,Potency,[5],inactive
COc1ccc2cc1Oc1ccc(cc1)C[C@H]1c3cc(c(OC)cc3CCN1C)Oc1c(OC)c(OC)cc3c1[C@H](C2)N(C)CC3,Potency,[6],inactive
Cc1[nH]c(C=C2C(=O)Nc3ccc(S(=O)(=O)N(C)c4cccc(Cl)c4)cc32)c(C)c1C(=O)N1CCN(C)CC1,Potency,[6],inactive
O=S(=O)(O)c1ccc2cc(N=Nc3cc(S(=O)(=O)O)c4cccnc4c3O)ccc2c1,Potency,Furin (Homo sapiens),inactive
same,Potency,[7],1.39 µM (active)
same,Potency,[8],0.794 µM (active)
same,Potency,[9],1.26 µM (active)
same,Potency,[3],1.39 µM (active)
same,Potency,[10],79.4 µM (active)
same,Potency,[11],0.562 µM (active)
same,outcome,[4],inactive
same,Potency,[5],3.7 µM (active)
same,Potency,[12],inactive
Fc1ccc(C(c2ccc(F)cc2)N2CCN(CC=Cc3ccccc3)CC2)cc1,Potency,Furin (Homo sapiens),inactive
same,Potency,[1],inactive
same,Potency,[2],inactive
same,Potency,[3],inactive
COc1ccc2ccc(=O)oc2c1CC=C(C)C,Potency,[6],inactive
N#CC(c1ccc(Cl)cc1)c1c(Cl)cc(-n2ncc(=O)[nH]c2=O)cc1Cl (centres undefined),Potency,[1],21.5 µM (active)
same,Potency,[2],21.5 µM (active)
same,Potency,[3],4.4 µM (active)
same,Potency,[11],35.5 µM (active)
same,outcome,[4],inactive
same,Potency,[12],inactive
COc1ccc(-c2ccc3ncc4c(c3c2)n(-c2ccc(N3CCNCC3)c(C(F)(F)F)c2)c(=O)n4C)cn1,"activity change, negative = inhibition",Furin (Homo sapiens),-10.9% [at 5.45 µM]
same,"activity change, negative = inhibition",[1],-9% [at 5.51 µM]
same,"activity, negative = inhibition",[2],-4.48% [at 5.51 µM]
same,Potency,[6],21.5 µM (active)
same,"activity change, negative = inhibition",[3],14.2% [at 12.7 µM]
same,"activity change, negative = cytotoxicity",[4],-5.65% [at 4.93 µM]
same,Potency,[12],0.147 µM (active)
C[C@H]1COC2=C1C(=O)C(=O)c1c2ccc2c1CCCC2(C)C,Potency,[2],21.5 µM (active)
same,outcome,[13],inactive
same,Potency,[3],7.84 µM (active)
same,outcome,[4],inactive
same,Potency,[5],inactive
c1cc(OCCN2CCCCC2)cc(-c2n[nH]c3ccc(-c4ncn[nH]4)cc23)c1,Potency,Furin (Homo sapiens),21.5 µM (active)
same,Potency,[1],24.1 µM (active)
same,Potency,[6],24.1 µM (active)
same,Potency,[9],inactive
same,Potency,[3],inactive
same,outcome,[4],inactive
same,Potency,[5],inactive
CCOC(=O)[C@H](CCc1ccccc1)N[C@@H](C)C(=O)N1CCCC1C(=O)O (some centres undefined),Potency,Furin (Homo sapiens),inactive
same,Potency,[1],inactive
same,Potency,[2],inactive
same,Potency,[3],inactive
same,outcome,[4],inactive
same,Potency,[5],inactive
C[C@@H]1O[C@@H](O[C@H]2CC[C@@]3(C)[C@H](CC[C@@H]4[C@H]3C[C@@H](O)[C@]3(C)[C@@H](C5=CC(=O)OC5)CC[C@]43O)C2)C[C@H](O)[C@@H]1O[C@H]1C[C@H](O)[C@H](O[C@H]2C[C@H](O)[C@@H](O)[C@@H](C)O2)[C@H](C)O1 (stereo in doubt),Potency,[6],inactive
O=c1cc(-c2ccc(O)c(O)c2)oc2cc(O)cc(O)c12,Potency,Furin (Homo sapiens),inactive
same,outcome,[13],inactive
same,Potency,[3],28.2 µM (active)
same,Potency,[10],70.8 µM (active)
same,Potency,[11],inactive
same,"activity change, negative = inhibition",[5],46.1% [at 3.57 µM]
Cn1c(=O)c(-c2c(Cl)cccc2Cl)cc2cnc(Nc3cccc(C(=O)O)c3)nc21,Potency,[7],11.1 µM (active)
same,Potency,[3],13.9 µM (active)
O=C(CCCN1CCN(c2ccc(F)cc2)CC1)NC1c2ccccc2CSc2ccccc21 (centres undefined),Potency,[14],inactive
same,outcome,[15],inactive
C[C@@]1(c2cc(-c3cncnc3)c(F)cc2F)CCSC(N)=N1,Potency,[6],inactive
same,Potency,[9],inactive
same,Potency,[12],inactive
NCC1CCC(C(=O)O)CC1 (centres undefined),Potency,[6],inactive
same,Potency,[12],inactive
OC1CCC(Nc2ncc3nc(Nc4c(F)cc(F)cc4F)n([C@@H]4CCOC4)c3n2)CC1 (some centres undefined),Potency,[6],24.1 µM (active)
same,Potency,[12],inactive
Cc1c(C(=O)Nc2ccc(N3C[C@@H](C)O[C@@H](C)C3)nc2)cccc1-c1ccc(OC(F)(F)F)cc1,Potency,[6],inactive
same,Potency,[9],inactive
same,Potency,[12],inactive
C[C@@H](NC(=O)c1ncnc(N)c1Cl)c1ncc(C(=O)Nc2cc(C(F)(F)F)c(Cl)cn2)s1,Potency,[6],inactive
same,Potency,[9],inactive
CNC(=O)c1c(-c2ccc(F)cc2)oc2cc(N(CCO)S(C)(=O)=O)c(C3CC3)cc12,Potency,[6],27.1 µM (active)
same,Potency,[9],inactive
O=C1C(c2c(O)[nH]c3ccccc23)=Nc2ccccc21,Potency,[6],inactive
same,Potency,[9],inactive
same,Potency,[12],inactive
CCN1C[C@H](C)n2c(c(O)c3c(=O)n(Cc4ccc(F)c(Cl)c4)nc(C(=O)NC)c32)C1=O,Potency,[6],inactive
same,Potency,[9],inactive
CN(C)CCN(Cc1ccc(Cl)cc1)c1ccccn1,Potency,[6],inactive
same,outcome,[16],inactive
same,Potency,[14],inactive
same,outcome,[15],inactive
C[C@@H]1C[C@H]2[C@@H]3CCC4=CC(=O)C=C[C@]4(C)[C@@]3(F)[C@@H](O)C[C@]2(C)[C@@]1(O)C(=O)CO,Potency,[6],inactive
same,outcome,[16],inactive
same,Potency,[14],inactive
same,outcome,[15],inactive
Cn1cnc(-c2cc3nccc(Oc4ccc(NC(=S)NC(=O)Cc5ccccc5)cc4F)c3s2)c1,Potency,[6],inactive
same,Potency,[9],inactive

# Source: PubChem BioAssay (NCATS)
